# Results published in PubChem BioAssay (NCI).
# About 79,000 compounds went through this panel and 15% of them were active in at least one assay; those are over-represented in the sample as a whole. A number with no mark means an inactive call. Activity calls are given as the source filed them. Rule as the data show it: active = growth inhibition above about 70%; inactive = the rest.
# Key:
# [1] = NCI Yeast Anticancer Drug Screen. Data for the rad50 strain (AID 155);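 also: 0% = growth of vehicle-only cultures of the same strain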; conditions: S. cerevisiae rad50 strain growth inhibition; at 50.0 µM; stronger effect = higher value
# In short: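 DNA repair mutant yeast, compound exposure, growth read-out; inhibition is taken relative to vehicle.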
# [2] = NCI Yeast Anticancer Drug Screen. Data for the mec2-1 strain (AID 157); conditions: S. cerevisiae mec2-1 strain, at 50.0 µM, stronger effect = higher value
# In short: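 Using mec2-1 yeast: add compound, measure growth, express inhibition versus vehicle-treated cultures.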
# [3] = NCI Yeast Anticancer Drug Screen. Data for the sgs1 mgt1 strain (AID 161);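 also: 0% = growth of cultures given vehicle only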; conditions: S. cerevisiae sgs1 mgt1 strain, at 50.0 µM, stronger effect = higher value
# In short: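 Growth of a repair-deficient yeast mutant was monitored after compound treatment and expressed as inhibition relative to vehicle-treated cultures.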
# [4] = NCI Yeast Anticancer Drug Screen. Data for the cln2 rad14 strain (AID 165);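 also: 0% = growth equal to vehicle treated cultures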; conditions: S. cerevisiae cln2 rad14 strain, at 50.0 µM, stronger effect = higher value
# In short: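 Yeast strain cln2 rad14, bearing defects in cell cycle control and DNA repair, serves as the test system; values reflect growth inhibition compared with vehicle.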
# [5] = NCI Yeast Anticancer Drug Screen. Data for the bub3 strain (AID 167); conditions: S. cerevisiae bub3 mutant strain, at 50.0 µM, stronger effect = higher value
# In short: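 In this screen, a yeast mutant lacking normal mitotic checkpoint function is challenged with compound. Relative growth versus vehicle gives the inhibition value.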
# [6] = NCI Yeast Anticancer Drug Screen. Data for the mlh1 rad18 strain (AID 175); conditions: S. cerevisiae mlh1 rad18 strain growth inhibition; at 50.0 µM; stronger effect = higher value
# In short: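 Steps: expose repair-defective yeast to compound; measure growth; express inhibition against vehicle-treated controls.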
Structure (SMILES),growth inhibition [1],growth inhibition [2],growth inhibition [3],growth inhibition [4],growth inhibition [5],growth inhibition [6]
COc1cc2c(c3c1c(=S)c1ccccc1n3C)C=CC(C)(C)O2,59.5%,18.9%,86.2% (active),27.1%,82.7% (active),78.1% (active)
CCO/C=C1/N=C(c2ccc(OC)c(OC)c2)OC1=O,-6.3%,5.6%,18.6%,-67.8%,-7.2%,12.2%
O=S(=O)(OC12CCCCC1CN1CCCCC1C2)c1ccc(Br)cc1 (stereo unspecified),14.6%,9.5%,-4.1%,-3.1%,3.7%,12.8%
COC1=C(OC)C(=O)C(COC2CCCCO2)=CC1=O (stereo unspecified),-4.9%,-1.45%,8.75%,87.5% (active),10.6%,-6.65%
O=CNc1ccc(Br)cc1,-8.3%,-0.9%,11.4%,0.7%,-1.15%,9.95%
COc1ccc2c(c1)C(=O)C1CC(=O)CCC21 (stereo unspecified),-6.45%,-10.4%,-8.9%,-21.8%,-30.6%,-8.9%
CCCCCCOC(=O)CCCCCC1CCCCC1,3.15%,-6.5%,2.3%,-77.4%,-6.05%,-6.55%
CC(=O)/C(=C/n1ccc(=O)[nH]c1=S)C(=O)Nc1ccc(Cl)cc1,-32%,-7.6%,4.7%,11.7%,-20.4%,3.4%
Cc1cc(C)c2ccccc2n1,-6.45%,-30.4%,-8.2%,-3.4%,-5.1%,18.1%
NS(=O)(=O)c1ccc(Nc2c3ccccc3nc3ncccc23)cc1,-6.85%,7.35%,13.9%,-11.8%,9.2%,16.9%
CC(=O)NC(CCCCNC(=O)N(C)N=O)C(=O)NCc1ccccc1 (stereo unspecified),-41.1%,-17.6%,-12.2%,-4.3%,-26.8%,-12.8%
CCNc1nnc(N=Nc2ccccc2)s1,0.5%,12.8%,13.4%,-2%,7.55%,3.65%
Cn1cnc(=S)c2ccccc21,-11%,-12.8%,-18.3%,-6.05%,0.8%,-29.1%
Cc1ccc(NC(=O)CC2C(=O)Nc3ccccc3S2=O)c(C)c1 (stereo unspecified),-7.85%,-24.9%,4.45%,20.4%,15.8%,-5.55%
COC(=O)C(=O)C(C)C(=O)C(C)c1nc(NC(=O)Nc2ccc(Cl)cc2)n[nH]1 (stereo unspecified),1.65%,-3.7%,3%,-32%,13.4%,7.1%
C#CCC[N+](C)(C)C,-0.75%,-12.5%,-5.2%,11.2%,-7.45%,4.55%
CN(C)S(=O)(=O)N1CCCc2ccccc21,3.4%,8.8%,3.55%,7.1%,31.1%,11%
O=C(O)c1cccc(C2=CCCC2)c1,15.2%,6.1%,14.1%,10.3%,-26.5%,15.7%
O=C1CN(c2ccccc2)C(=O)CN1/N=C/c1ccc(O)c(O)c1,-35.2%,8.75%,-3.25%,12.7%,-2.55%,-11.2%
Cc1c([N+](=O)[O-])cc2c(c1[N+](=O)[O-])C(C(C)C)CCC2(C)C (stereo unspecified),-1.5%,-25.2%,9.65%,29.2%,-40.4%,-5%
COc1ccccc1C=Nc1ccc(O)cc1,8.45%,12.3%,3.9%,-26.6%,3.5%,37.5%

Structure (SMILES),growth inhibition [1],growth inhibition [2],growth inhibition [3],growth inhibition [4],growth inhibition [5],growth inhibition [6]
O=C1c2c(ccc3c2CCCC3)CC12Cc1ccccc1C2,8.9%,-4.45%,9.25%,-2.75%,4.8%,4.7%
CCN(C(=O)NC(C)(C)C)c1cccc(C)c1,3.15%,-1.9%,0.35%,-19.6%,-0.3%,5.8%
COC(=O)C1C(O)C(C)C(O)C(C)(O)C=C(C)C2=C3C(=C(C)C(=O)c4c(O)c(c(C)c(OC(C)=O)c43)NC(=O)C(C)=C/C=C\C(C)(O)C(O)C(C)C1O)OCO2 (stereo unspecified),14.3%,1.65%,0.85%,-1.55%,3.85%,6.25%
O=C(c1ccccc1Cl)N1CCN(c2ccccc2)CC1,12.9%,-3.4%,0%,-28.5%,9.55%,-6.85%
Cc1ccccc1N=Cc1ccc(N(CCC#N)S(=O)(=O)c2ccccc2)cc1,11.7%,-8.3%,19.9%,18.7%,0.95%,15%
CSc1nc(C)cc(=O)n1C1OC(COC(C)=O)C(OC(C)=O)C(OC(C)=O)C1OC(C)=O (stereo unspecified),20.6%,-13.6%,-7.35%,16.6%,-30.6%,32.5%
CCOC(=O)C1=C(SC)SC(C(=O)OCC)C2C=C(C)C=CN12 (stereo unspecified),-5.2%,-19.4%,-10.7%,5.05%,-32.9%,3.75%
CC1OC(c2ccccc2)C(=O)N1C1(C)C(=O)N2CCOC21c1ccccc1 (stereo unspecified),8.4%,11.2%,2.15%,5%,-1.95%,-3.05%
CCCCCCCCCCCCCC/C=N/Nc1ccc([N+](=O)[O-])cc1[N+](=O)[O-],21.3%,24%,13.5%,6.25%,-2%,22.8%
COc1cccc(CN2C(=O)NC(C)(C)C2O)c1 (stereo unspecified),-12.2%,28.4%,10.3%,-5.75%,11.6%,10.2%
O=C1O[C@@H](c2ccc3c(c2)OCO3)C2C(=O)O[C@@H](c3ccc4c(c3)OCO4)C12 (stereo partly specified),13.5%,8.95%,-8.15%,19.4%,2.6%,21.7%
O=C(OC(CN1CCCCC1)CN1CCCc2ccccc21)C(O)C(O)C(O)(CO)C(=O)OC(CN1CCCCC1)CN1CCCc2ccccc21 (stereo unspecified),15.4%,7.05%,43.8%,1.8%,7.95%,41.1%
COc1cc(C)c(C(=O)/C=C/c2cc(OC)c(O)c(OC)c2)cc1O,55.7%,36.9%,39.6%,35.6%,46.2%,46.7%
CC(=O)C1=C(C)NC2C=CC=CN12 (stereo unspecified),3.95%,-6.9%,15.5%,17.9%,7.3%,12.9%
O=C(O)CCCSc1ccc2ccccc2c1,48.5%,3.75%,45.6%,24.9%,4.55%,38.3%
CCC(C)(C)c1ccc(OCCCCNC(=O)c2ccc3ccccc3c2O)c(C(C)(C)CC)c1,-7.65%,2.05%,-14.2%,-37.1%,-18.2%,3.15%
CN(C)c1ccc(/C=c2\[nH]c(=O)/c(=C\c3ccc(N(C)C)cc3)[nH]c2=O)cc1,4.3%,4.6%,12.2%,14.6%,-8.55%,16.2%
O=c1[nH]c(=S)[nH]c2c1CN(CCCN1CCOCC1)CN2,10.3%,-8.7%,-15.8%,3.2%,-25.1%,5.45%
O=C(/C(=C\C(=O)c1cccs1)c1ccsc1)c1ccc(Br)cc1,1.2%,-32%,11.2%,-25.9%,14.5%,-17.3%
OC1CC/C=C\CC/C=C/CCC1O (stereo unspecified),-5.75%,6.45%,0.5%,24.1%,3.8%,0.55%
